Source: ChEMBL document CHEMBL1961873, “Compounds: GSK PKIS; Assays: Nanosyn kinase panel” (2012)

Assays:
[1] = biological target: Sphingosine kinase 1 (Homo sapiens) (UniProt Q9NYA1); conditions: at 1 µM;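 also: mean SPHK1 inhibition value reported from the GSK PKIS kinase panel screen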
[2] = biological target: T1, Sphingosine kinase 2 (Homo sapiens) (UniProt Q9NRA0); conditions: at 0.1 µM
T1 sequence (whole entry): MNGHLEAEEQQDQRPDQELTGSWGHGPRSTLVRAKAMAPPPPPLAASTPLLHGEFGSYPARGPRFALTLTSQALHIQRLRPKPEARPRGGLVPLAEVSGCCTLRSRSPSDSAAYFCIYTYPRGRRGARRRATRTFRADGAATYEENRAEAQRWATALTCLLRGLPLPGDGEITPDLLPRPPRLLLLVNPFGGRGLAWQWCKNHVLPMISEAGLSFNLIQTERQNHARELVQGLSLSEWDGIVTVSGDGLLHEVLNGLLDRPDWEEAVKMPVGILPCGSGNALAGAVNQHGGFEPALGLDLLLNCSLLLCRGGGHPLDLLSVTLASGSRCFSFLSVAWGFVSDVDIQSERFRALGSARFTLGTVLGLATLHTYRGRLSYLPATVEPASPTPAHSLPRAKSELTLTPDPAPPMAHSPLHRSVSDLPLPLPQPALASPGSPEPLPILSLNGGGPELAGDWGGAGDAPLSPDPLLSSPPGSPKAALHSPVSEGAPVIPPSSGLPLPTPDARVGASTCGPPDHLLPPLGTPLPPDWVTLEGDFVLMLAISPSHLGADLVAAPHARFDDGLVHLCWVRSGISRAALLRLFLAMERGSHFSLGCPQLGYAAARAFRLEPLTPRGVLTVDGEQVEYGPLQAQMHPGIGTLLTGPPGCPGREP

[3] = biological target: T1, Sphingosine kinase 2 (Homo sapiens); conditions: at 1 µM
[4] = biological target: Casein kinase II subunit alpha (Homo sapiens) (UniProt P68400); conditions: at 0.1 µM
[5] = biological target: Casein kinase II subunit alpha (Homo sapiens) (UniProt P68400); conditions: at 1 µM
[6] = biological target: T2, Inhibitor of nuclear factor kappa-B kinase subunit alpha (Homo sapiens) (UniProt O15111); conditions: at 0.1 µM
T2 sequence (whole entry): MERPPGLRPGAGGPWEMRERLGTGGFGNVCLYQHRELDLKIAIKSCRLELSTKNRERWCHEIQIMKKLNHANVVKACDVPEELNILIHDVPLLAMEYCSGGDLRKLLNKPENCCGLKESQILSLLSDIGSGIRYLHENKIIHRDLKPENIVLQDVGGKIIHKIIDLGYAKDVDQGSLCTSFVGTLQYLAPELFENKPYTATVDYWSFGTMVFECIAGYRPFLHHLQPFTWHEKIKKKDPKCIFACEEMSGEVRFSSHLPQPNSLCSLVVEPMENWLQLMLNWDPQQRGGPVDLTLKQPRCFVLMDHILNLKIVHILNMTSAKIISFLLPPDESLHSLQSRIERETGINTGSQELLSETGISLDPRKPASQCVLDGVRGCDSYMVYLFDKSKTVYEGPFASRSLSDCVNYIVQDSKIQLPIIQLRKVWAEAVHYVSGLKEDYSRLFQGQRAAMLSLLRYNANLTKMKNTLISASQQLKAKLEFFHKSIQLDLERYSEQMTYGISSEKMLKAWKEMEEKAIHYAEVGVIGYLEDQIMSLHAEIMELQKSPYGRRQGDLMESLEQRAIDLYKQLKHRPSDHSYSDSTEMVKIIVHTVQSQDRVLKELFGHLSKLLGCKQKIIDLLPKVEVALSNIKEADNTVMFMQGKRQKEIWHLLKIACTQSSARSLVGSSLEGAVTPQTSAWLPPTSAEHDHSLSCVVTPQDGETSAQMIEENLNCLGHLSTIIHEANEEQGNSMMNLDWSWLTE

[7] = biological target: T2, Inhibitor of nuclear factor kappa-B kinase subunit alpha (Homo sapiens); conditions: at 1 µM
[8] = biological target: T3, Inhibitor of nuclear factor kappa-B kinase subunit beta (Homo sapiens) (UniProt O14920); conditions: at 0.1 µM
T3 sequence (whole entry): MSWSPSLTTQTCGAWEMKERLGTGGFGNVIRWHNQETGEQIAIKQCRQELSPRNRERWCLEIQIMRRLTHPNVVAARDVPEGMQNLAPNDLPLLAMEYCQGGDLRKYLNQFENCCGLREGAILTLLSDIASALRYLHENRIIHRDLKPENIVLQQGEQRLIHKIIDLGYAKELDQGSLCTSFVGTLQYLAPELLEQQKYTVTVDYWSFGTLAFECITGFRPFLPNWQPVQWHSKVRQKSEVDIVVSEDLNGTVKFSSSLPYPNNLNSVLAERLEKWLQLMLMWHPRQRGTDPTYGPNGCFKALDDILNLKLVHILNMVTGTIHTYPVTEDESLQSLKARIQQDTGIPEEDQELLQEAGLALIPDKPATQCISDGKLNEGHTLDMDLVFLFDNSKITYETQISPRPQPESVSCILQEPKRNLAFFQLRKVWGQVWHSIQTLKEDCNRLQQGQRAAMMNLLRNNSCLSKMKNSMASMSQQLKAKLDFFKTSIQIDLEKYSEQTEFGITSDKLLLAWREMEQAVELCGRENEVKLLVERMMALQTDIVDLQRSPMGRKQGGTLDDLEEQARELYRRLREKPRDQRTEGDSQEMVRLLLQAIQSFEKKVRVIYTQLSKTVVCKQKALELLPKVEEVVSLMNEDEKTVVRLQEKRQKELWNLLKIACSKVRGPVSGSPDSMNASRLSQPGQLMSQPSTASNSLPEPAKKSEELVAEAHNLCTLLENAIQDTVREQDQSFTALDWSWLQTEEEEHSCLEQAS

[9] = biological target: T3, Inhibitor of nuclear factor kappa-B kinase subunit beta (Homo sapiens); conditions: at 1 µM
[10] = biological target: T4, Inhibitor of nuclear factor kappa-B kinase subunit epsilon (Homo sapiens) (UniProt Q14164); conditions: at 0.1 µM
T4 sequence (whole entry): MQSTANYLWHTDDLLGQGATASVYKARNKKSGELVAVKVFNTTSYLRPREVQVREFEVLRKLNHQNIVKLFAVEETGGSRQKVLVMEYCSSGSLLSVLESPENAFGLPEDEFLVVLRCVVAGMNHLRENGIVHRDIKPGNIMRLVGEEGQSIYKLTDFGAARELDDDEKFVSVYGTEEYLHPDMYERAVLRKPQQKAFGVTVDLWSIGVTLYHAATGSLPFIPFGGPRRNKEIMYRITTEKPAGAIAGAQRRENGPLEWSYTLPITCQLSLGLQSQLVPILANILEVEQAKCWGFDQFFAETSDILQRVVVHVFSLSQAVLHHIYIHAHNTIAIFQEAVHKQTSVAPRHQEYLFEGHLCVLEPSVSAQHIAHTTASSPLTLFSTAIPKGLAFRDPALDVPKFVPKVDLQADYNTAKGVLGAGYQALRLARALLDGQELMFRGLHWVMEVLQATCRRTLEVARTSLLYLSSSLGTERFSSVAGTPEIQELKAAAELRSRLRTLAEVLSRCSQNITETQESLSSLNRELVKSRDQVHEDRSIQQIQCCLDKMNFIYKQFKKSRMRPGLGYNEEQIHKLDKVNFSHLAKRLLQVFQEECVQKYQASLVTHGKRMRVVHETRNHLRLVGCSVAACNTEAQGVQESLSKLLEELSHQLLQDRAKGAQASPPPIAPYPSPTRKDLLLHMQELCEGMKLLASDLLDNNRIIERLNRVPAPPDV

[11] = biological target: T4, Inhibitor of nuclear factor kappa-B kinase subunit epsilon (Homo sapiens); conditions: at 1 µM
[12] = biological target: T5, Serine/threonine-protein kinase Nek1 (Homo sapiens) (UniProt Q96PY6); conditions: at 0.1 µM
T5 sequence (whole entry): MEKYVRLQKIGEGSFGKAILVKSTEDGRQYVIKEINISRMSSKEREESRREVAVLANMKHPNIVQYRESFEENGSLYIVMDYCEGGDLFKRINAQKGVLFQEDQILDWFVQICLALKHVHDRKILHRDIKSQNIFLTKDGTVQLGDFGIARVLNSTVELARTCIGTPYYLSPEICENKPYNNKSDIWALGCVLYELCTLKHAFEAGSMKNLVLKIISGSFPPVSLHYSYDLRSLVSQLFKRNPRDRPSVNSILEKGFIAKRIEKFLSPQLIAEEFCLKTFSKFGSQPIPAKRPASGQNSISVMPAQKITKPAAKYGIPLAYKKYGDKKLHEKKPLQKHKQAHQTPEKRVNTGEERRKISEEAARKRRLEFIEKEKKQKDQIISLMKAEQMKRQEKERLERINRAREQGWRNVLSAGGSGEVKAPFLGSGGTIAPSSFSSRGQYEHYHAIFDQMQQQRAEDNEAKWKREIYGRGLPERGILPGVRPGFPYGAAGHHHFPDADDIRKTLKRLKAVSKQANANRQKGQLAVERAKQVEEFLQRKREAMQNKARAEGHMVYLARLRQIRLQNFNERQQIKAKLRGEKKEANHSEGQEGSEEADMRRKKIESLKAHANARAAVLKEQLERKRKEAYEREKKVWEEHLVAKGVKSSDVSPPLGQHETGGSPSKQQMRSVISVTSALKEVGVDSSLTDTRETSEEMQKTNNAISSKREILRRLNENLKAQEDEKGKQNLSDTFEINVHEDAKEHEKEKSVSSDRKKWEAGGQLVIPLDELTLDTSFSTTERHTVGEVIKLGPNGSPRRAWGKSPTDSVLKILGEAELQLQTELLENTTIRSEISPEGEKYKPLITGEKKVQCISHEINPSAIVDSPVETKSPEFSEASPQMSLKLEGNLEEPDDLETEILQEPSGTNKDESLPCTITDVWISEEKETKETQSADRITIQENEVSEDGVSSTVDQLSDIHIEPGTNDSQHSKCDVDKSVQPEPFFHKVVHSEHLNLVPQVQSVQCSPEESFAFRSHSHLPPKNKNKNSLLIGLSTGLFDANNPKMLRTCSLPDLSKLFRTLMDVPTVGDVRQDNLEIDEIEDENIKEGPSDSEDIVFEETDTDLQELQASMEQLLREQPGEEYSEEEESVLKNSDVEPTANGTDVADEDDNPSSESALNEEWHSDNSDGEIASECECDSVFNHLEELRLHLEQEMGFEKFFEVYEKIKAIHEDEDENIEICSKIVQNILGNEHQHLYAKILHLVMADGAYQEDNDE

[13] = biological target: T5, Serine/threonine-protein kinase Nek1 (Homo sapiens); conditions: at 1 µM
[14] = biological target: T6, Serine/threonine-protein kinase Nek2 (Homo sapiens) (UniProt P51955); conditions: at 0.1 µM
T6 sequence (whole entry): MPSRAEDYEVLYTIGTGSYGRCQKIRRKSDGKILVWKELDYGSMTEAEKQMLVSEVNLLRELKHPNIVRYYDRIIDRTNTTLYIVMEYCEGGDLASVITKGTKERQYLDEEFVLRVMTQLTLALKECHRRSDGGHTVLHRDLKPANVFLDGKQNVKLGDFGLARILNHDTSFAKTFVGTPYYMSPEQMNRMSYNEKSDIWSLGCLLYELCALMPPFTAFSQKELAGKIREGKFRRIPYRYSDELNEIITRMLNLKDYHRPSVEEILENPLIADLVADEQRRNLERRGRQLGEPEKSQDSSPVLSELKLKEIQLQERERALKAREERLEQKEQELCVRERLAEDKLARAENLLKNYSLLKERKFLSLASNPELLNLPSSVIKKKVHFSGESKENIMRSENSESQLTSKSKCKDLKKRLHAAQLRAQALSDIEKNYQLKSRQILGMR

[15] = biological target: T6, Serine/threonine-protein kinase Nek2 (Homo sapiens); conditions: at 1 µM
[16] = biological target: Serine/threonine-protein kinase Nek6 (Homo sapiens) (UniProt Q9HC98); conditions: at 0.1 µM
[17] = biological target: Serine/threonine-protein kinase Nek6 (Homo sapiens) (UniProt Q9HC98); conditions: at 1 µM
[18] = biological target: Serine/threonine-protein kinase Nek7 (Homo sapiens) (UniProt Q8TDX7); conditions: at 0.1 µM
[19] = biological target: Serine/threonine-protein kinase Nek7 (Homo sapiens) (UniProt Q8TDX7); conditions: at 1 µM
[20] = biological target: T7, Serine/threonine-protein kinase Nek9 (Homo sapiens) (UniProt Q8TD19); conditions: at 0.1 µM;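 also: reported value is the mean percent inhibition of NEK9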
T7 sequence (whole entry): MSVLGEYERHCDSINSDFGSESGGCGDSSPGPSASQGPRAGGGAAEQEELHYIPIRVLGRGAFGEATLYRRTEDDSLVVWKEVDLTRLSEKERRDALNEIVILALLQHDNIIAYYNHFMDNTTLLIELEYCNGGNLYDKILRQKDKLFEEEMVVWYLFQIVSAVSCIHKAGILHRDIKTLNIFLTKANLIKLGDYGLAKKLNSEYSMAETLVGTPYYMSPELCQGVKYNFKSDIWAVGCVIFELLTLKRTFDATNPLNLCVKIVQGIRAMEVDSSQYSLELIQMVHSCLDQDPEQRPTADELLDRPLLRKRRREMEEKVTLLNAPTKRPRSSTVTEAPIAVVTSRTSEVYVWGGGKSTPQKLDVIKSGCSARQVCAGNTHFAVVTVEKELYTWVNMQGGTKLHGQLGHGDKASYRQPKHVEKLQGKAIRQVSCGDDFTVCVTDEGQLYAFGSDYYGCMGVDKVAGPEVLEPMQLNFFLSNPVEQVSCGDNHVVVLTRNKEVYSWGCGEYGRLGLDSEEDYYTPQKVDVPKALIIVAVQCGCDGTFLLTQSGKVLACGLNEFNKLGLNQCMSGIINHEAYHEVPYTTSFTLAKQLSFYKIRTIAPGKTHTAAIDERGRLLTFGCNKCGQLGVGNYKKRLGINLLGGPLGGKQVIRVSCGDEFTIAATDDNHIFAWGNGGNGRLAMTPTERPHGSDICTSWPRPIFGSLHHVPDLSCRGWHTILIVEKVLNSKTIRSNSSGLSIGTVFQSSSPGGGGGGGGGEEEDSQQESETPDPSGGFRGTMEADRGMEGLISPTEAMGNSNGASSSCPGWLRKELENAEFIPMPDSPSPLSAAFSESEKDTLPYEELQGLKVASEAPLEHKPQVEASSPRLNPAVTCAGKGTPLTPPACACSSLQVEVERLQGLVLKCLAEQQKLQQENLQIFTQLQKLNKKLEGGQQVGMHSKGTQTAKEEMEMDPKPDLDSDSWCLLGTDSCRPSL

Sequence of Serine/threonine-protein kinase Nek6 (Homo sapiens) (Q9HC98 whole entry): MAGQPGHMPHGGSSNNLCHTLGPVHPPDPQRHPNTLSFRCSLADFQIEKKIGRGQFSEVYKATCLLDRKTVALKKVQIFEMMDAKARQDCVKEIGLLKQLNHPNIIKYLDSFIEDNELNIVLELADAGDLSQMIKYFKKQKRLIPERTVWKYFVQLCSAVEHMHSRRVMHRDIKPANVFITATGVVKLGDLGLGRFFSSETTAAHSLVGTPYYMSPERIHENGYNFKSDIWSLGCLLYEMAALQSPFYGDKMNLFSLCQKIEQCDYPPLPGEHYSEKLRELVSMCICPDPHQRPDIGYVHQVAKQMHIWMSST
Sequence of Serine/threonine-protein kinase Nek7 (Homo sapiens) (Q8TDX7 whole entry, looked up): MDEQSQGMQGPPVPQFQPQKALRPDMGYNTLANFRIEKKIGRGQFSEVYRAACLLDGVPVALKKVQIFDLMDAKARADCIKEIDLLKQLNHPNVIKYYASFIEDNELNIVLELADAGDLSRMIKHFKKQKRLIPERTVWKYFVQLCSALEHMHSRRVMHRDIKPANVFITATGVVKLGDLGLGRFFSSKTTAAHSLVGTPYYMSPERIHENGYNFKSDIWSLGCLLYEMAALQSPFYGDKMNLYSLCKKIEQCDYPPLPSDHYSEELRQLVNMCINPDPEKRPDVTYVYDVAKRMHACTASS
Sequence of Casein kinase II subunit alpha (Homo sapiens) (P68400 whole entry, looked up): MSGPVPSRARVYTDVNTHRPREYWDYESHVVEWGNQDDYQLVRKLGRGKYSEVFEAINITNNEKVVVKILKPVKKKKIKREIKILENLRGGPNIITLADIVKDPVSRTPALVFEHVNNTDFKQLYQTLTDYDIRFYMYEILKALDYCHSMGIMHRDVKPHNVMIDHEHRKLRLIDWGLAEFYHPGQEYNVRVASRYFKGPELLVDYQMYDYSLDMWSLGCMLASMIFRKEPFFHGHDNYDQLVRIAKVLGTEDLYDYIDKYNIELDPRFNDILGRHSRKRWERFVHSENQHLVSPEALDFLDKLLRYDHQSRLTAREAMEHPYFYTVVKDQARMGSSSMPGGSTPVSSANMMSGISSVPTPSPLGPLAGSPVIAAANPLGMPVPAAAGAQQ
Sequence of Sphingosine kinase 1 (Homo sapiens) (Q9NYA1 whole entry): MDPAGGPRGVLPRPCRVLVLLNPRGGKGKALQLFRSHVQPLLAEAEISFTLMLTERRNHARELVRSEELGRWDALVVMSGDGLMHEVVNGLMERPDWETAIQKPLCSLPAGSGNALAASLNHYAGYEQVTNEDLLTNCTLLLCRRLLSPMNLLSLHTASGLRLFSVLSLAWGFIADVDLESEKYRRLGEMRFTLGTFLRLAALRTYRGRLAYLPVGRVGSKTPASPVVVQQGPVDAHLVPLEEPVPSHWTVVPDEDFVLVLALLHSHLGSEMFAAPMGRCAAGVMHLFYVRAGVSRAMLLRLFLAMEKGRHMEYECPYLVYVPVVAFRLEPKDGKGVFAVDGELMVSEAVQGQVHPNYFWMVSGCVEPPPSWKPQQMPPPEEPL

Row | Structure (SMILES) | inhibition [1] | inhibition [2] | inhibition [3] | inhibition [4] | inhibition [5] | inhibition [6] | inhibition [7] | inhibition [8] | inhibition [9] | inhibition [10] | inhibition [11] | inhibition [12] | inhibition [13] | inhibition [14] | inhibition [15] | inhibition [16] | inhibition [17] | inhibition [18] | inhibition [19] | inhibition [20]
1 | Fc1ccc(Nc2nccc(-c3c(-c4ccc(C(F)(F)F)cc4)nn4ncccc34)n2)cc1F | -1.66% | -0.99% | -0.13% | 2.02% | 1.28% | 9.17% | 4.1% | 5.58% | 3.19% | 2.59% | 4.2% | 1.24% | 1.72% | 4.93% | 4.4% | -0.59% | 0.48% | 3.33% | 2.76% | 4.79%
2 | O=C(Nc1n[nH]c2nnc(-c3cccnc3)cc12)C1CC1 | -2.26% | -0.36% | -1.77% | 3.14% | 5.42% | 0.84% | -0.73% | 1.55% | 1.04% | -2.46% | 0.84% | 0.17% | 1.72% | 0.71% | -2.27% | -0.09% | -0.1% | 0.09% | 1.6% | 7.25%
